The panel holds about 83,000 compounds, 20% with a hit somewhere; the sample as a whole holds those more often.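 Interpretation: 100, growth as untreated; towards 0, rising growth inhibition; 0, no net growth; 0 to -100, cell death. Compounds scoring below 10 were considered active.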 Unmarked numbers belong to inactive results. Active and inactive are the calls of the source.

The first test relates to NCI-H23 lung. Description: NCI-60 one-dose screen, 48 h (100 = growth as untreated, 0 = no growth, -100 = all killed). The note with it: 10 µM unless noted.
On to `CC(=O)O[C@H]1CC[C@]2(C)[C@H]3CC=C4[C@@H]5CC(C)(C)CC[C@]5(C(=O)OCC(COC(=O)C(Cl)Cl)(COC(=O)C(Cl)Cl)NC(=O)C(Cl)Cl)CC[C@@]4(C)[C@]3(C)CC[C@H]2C1(C)C`, for which the growth was 87.6%.

In the case of `Clc1ccc(Cl)c(N=Cc2ccc3c(c2)OCO3)c1`, the growth is 99.2%.

`CCN(CC)c1ccc2c(cc1=O)[C@@H](NC(C)=O)CCc1cc(OC)c(OC)c(OC)c1-2`: the growth was 49.5%.

Consider `COc1ccc(CNc2c3ccccc3nc3ccc(OC)cc23)cc1`, for which the growth was 21.4%.

On to `NC(=O)c1ccc[n+](Cc2ccccc2)c1`, for which the growth was 96.1%.

In the case of `N/N=C(\C(=N\N)c1ccccc1)c1ccccc1`, the growth was 98.8%.

`CC1=C(O)C(=O)CC1`: the growth is 96.3%.

For the compound `CCN(CC)CCCC(C)Nc1ccnc2ccc(Oc3ccccc3)cc12` (stereo not drawn), the growth was 90.6%.

`COc1cc2ncnc(Nc3ccc(S(=O)(=O)Nc4nccs4)cc3)c2cc1OCCCN1CCOCC1`: the growth was 104%.

For `CC(=O)Cc1ccccn1`, the growth was 104%.

`CC1OC(n2c3ccccc3c3c4c(c5c6ccccc6[nH]c5c32)C(=O)N(CCN[C@H]2CCC[C@@H]2N)C4=O)CC(O)C1O` (stereo partly drawn): the growth was 33.8%.

Take `O=C(C(=O)N1CCCC1)c1cn(CCCn2cc(C(=O)C(=O)N3CCCC3)c3cc(Br)ccc32)c2ccc(Br)cc12`: the growth was 80.3%.

As for `CCCCCCCOc1cccc(/C=C2\N=C3SCCCN3C2=O)c1`, the growth was 97.3%.

For `COc1ccc(NC(=O)c2sc3c(=O)[nH]c(C(F)(F)F)nc3c2C)cc1`, the growth is 93.4%.

In the case of `C=C[C@H]1CCC/C=C/[C@@H]2C[C@H](O)C[C@H]2[C@H](O)/C=C/C(=O)O1`, the growth was -19.1% (active).

With `C=CC(=O)N1CN(C(=O)C=C)CN(C(=O)C=C)C1`, the growth was 67.4%.

Take `CC(C)CCSc1nc(Nc2ccccc2)c(C#N)c(-c2ccc(F)cc2)n1`: the growth was 74.4%.

For `COC(=O)c1ccc2c(c1)nc(-c1cc3ccccc3[nH]c1=O)n2-c1cc(C(C)(C)C)[nH]n1`, the growth is 44.7%.

For `O=C1NN(C(=O)c2ccccc2)C(c2ccc(Cl)c(Cl)c2)=C/C1=C\c1ccccc1[N+](=O)[O-]`, the growth was -16.9% [6.75 µM] (active).

For the compound `O=C(CCl)Nc1ccc2c(c1)C(=O)c1ccccc1C2=O`, the growth was -21.2% (active).

On to `CCOC(=O)C1C(=O)C=C(c2cc(OC)c(OC)c(OC)c2)CC1c1sc(N(C)Cc2ccccc2)nc1Cl` (stereo not drawn), for which the growth was 87.3%.

In the case of `N/C(=N\OC(=O)c1ccccc1)C(C(=O)NOC(=O)c1ccccc1)C1CCCCC1` (stereo not drawn), the growth was 49.3%.

Consider `C=C(C)[C@@H]1CC[C@]2(C(=O)O)CC[C@]3(C)[C@H](CC[C@@H]4[C@@]5(C)C[C@@H](CC#Cc6ccc(C(C)=O)s6)[C@H](O)C(C)(C)[C@@H]5CC[C@]43C)[C@@H]12`, for which the growth was 60.9%.

Turning to `CC(C)[C@@H]1C=C2CC[C@H]3[C@](C)(CN)CCC[C@]3(C)[C@H]2CC1`, the growth is 95.4%.

In the case of `COc1ccc(-c2cc(-c3cn(-c4cccc(Cl)c4)nc3-c3ccc(OC)cc3)[nH]c(=S)n2)cc1`, the growth is 83%.

On to `CCN1CCN(Cc2ccc(NC(=O)Nc3ccc(-n4ccc5c(NC(=O)c6ccccc6)nccc54)cc3)cc2C(F)(F)F)CC1`, for which the growth is -51.5% (active).

On to `Clc1ccc(C2=NN[C@H](c3cn(-c4ccccc4)nc3-c3ccccc3)C2)cc1`, for which the growth was 52%.

Consider `CC(C)CC1NC(=O)C(CC(C)C)N(CO)C1=O` (stereo not drawn), for which the growth is 104%.

`c1ccc(-c2ccc(-c3ccccc3)[nH]2)cc1`: the growth is 86.5%.

As for `C=CCN(CC#N)CC=C`, the growth was 106%.

With `COc1ccc2c(c1)sc1nc(-c3ccccc3)c(-c3cccc4ccccc34)n12`, the growth was 39.3%.

Turning to `CC(C)c1nc2ccccc2n1CC(=O)N/N=C/c1cccc(O)c1`, the growth was 101%.

As to `CCCCCCCC/C=C\CCCCCCCC(=O)OCCCCCC`, the growth was 98.4%.

Consider `CCN(CC)c1ccc(/C=N/NC(=O)c2ccc(S(C)(=O)=O)cc2)c(O)c1`, for which the growth is 32.8%.

Regarding `CC(=O)CC(c1ccc([N+](=O)[O-])cc1)c1c(O)c2ccccc2oc1=O` (stereo not drawn), the growth was 106%.

`CC1CCCN(CCCCOc2ccc(-c3ccc(C#N)cc3)cc2)C1` (stereo not drawn): the growth was 82.6%.

Regarding `Cn1c(-c2ccccc2)cc(=O)n1-c1ccccc1`, the growth is 96%.

With `O=C(NCCN1CCCC1)n1cc(-c2ccncc2)c(-c2cc(O)cc(Cl)c2)n1`, the growth is 102%.

Regarding `C(=Nc1ccc(-c2ccc(N=Cc3ccccc3)cc2)cc1)c1ccccc1`, the growth is 101%.

The next test has as its system NCI-H226 lung. Described as above. As to conditions: 10 µM unless noted.
In the case of `CC(=O)O[C@H]1CC[C@]2(C)[C@H]3CC=C4[C@@H]5CC(C)(C)CC[C@]5(C(=O)OCC(COC(=O)C(Cl)Cl)(COC(=O)C(Cl)Cl)NC(=O)C(Cl)Cl)CC[C@@]4(C)[C@]3(C)CC[C@H]2C1(C)C`, the growth was 94.2%.

Consider `Clc1ccc(Cl)c(N=Cc2ccc3c(c2)OCO3)c1`, for which the growth is 103%.

For the compound `CCN(CC)c1ccc2c(cc1=O)[C@@H](NC(C)=O)CCc1cc(OC)c(OC)c(OC)c1-2`, the growth is 51%.

For the compound `COc1ccc(CNc2c3ccccc3nc3ccc(OC)cc23)cc1`, the growth was 33.8%.

On to `NC(=O)c1ccc[n+](Cc2ccccc2)c1`, for which the growth is 102%.

Regarding `N/N=C(\C(=N\N)c1ccccc1)c1ccccc1`, the growth was 88.2%.

Take `CC1=C(O)C(=O)CC1`: the growth is 100%.

Turning to `CCN(CC)CCCC(C)Nc1ccnc2ccc(Oc3ccccc3)cc12` (stereo not drawn), the growth is 120%.

Regarding `COc1cc2ncnc(Nc3ccc(S(=O)(=O)Nc4nccs4)cc3)c2cc1OCCCN1CCOCC1`, the growth was 99.7%.

With `CC(=O)Cc1ccccn1`, the growth was 98%.

As for `CC1OC(n2c3ccccc3c3c4c(c5c6ccccc6[nH]c5c32)C(=O)N(CCN[C@H]2CCC[C@@H]2N)C4=O)CC(O)C1O` (stereo partly drawn), the growth is 40.5%.

As to `O=C(C(=O)N1CCCC1)c1cn(CCCn2cc(C(=O)C(=O)N3CCCC3)c3cc(Br)ccc32)c2ccc(Br)cc12`, the growth is 85.9%.

As for `CCCCCCCOc1cccc(/C=C2\N=C3SCCCN3C2=O)c1`, the growth is 93.7%.

As for `COc1ccc(NC(=O)c2sc3c(=O)[nH]c(C(F)(F)F)nc3c2C)cc1`, the growth was 97.7%.

For the compound `C=C[C@H]1CCC/C=C/[C@@H]2C[C@H](O)C[C@H]2[C@H](O)/C=C/C(=O)O1`, the growth was 3.22% (active).

On to `C=CC(=O)N1CN(C(=O)C=C)CN(C(=O)C=C)C1`, for which the growth was 87%.

`CC(C)CCSc1nc(Nc2ccccc2)c(C#N)c(-c2ccc(F)cc2)n1`: the growth is 90.7%.

`COC(=O)c1ccc2c(c1)nc(-c1cc3ccccc3[nH]c1=O)n2-c1cc(C(C)(C)C)[nH]n1`: the growth was 90.4%.

With `O=C1NN(C(=O)c2ccccc2)C(c2ccc(Cl)c(Cl)c2)=C/C1=C\c1ccccc1[N+](=O)[O-]`, the growth is -10.3% [6.75 µM] (active).

Regarding `O=C(CCl)Nc1ccc2c(c1)C(=O)c1ccccc1C2=O`, the growth is -22.6% (active).

On to `CCOC(=O)C1C(=O)C=C(c2cc(OC)c(OC)c(OC)c2)CC1c1sc(N(C)Cc2ccccc2)nc1Cl` (stereo not drawn), for which the growth is 74.1%.

As for `N/C(=N\OC(=O)c1ccccc1)C(C(=O)NOC(=O)c1ccccc1)C1CCCCC1` (stereo not drawn), the growth is 100%.

Regarding `C=C(C)[C@@H]1CC[C@]2(C(=O)O)CC[C@]3(C)[C@H](CC[C@@H]4[C@@]5(C)C[C@@H](CC#Cc6ccc(C(C)=O)s6)[C@H](O)C(C)(C)[C@@H]5CC[C@]43C)[C@@H]12`, the growth is 77.1%.

As to `CC(C)[C@@H]1C=C2CC[C@H]3[C@](C)(CN)CCC[C@]3(C)[C@H]2CC1`, the growth was 98.7%.

`COc1ccc(-c2cc(-c3cn(-c4cccc(Cl)c4)nc3-c3ccc(OC)cc3)[nH]c(=S)n2)cc1`: the growth was 85.8%.

For `CCN1CCN(Cc2ccc(NC(=O)Nc3ccc(-n4ccc5c(NC(=O)c6ccccc6)nccc54)cc3)cc2C(F)(F)F)CC1`, the growth was 71.1%.

`Clc1ccc(C2=NN[C@H](c3cn(-c4ccccc4)nc3-c3ccccc3)C2)cc1`: the growth was 55%.

Turning to `CC(C)CC1NC(=O)C(CC(C)C)N(CO)C1=O` (stereo not drawn), the growth is 91.3%.

In the case of `c1ccc(-c2ccc(-c3ccccc3)[nH]2)cc1`, the growth was 86.5%.

For `C=CCN(CC#N)CC=C`, the growth is 95.5%.

`COc1ccc2c(c1)sc1nc(-c3ccccc3)c(-c3cccc4ccccc34)n12`: the growth is 68.2%.

Consider `CC(C)c1nc2ccccc2n1CC(=O)N/N=C/c1cccc(O)c1`, for which the growth was 105%.

As to `CCCCCCCC/C=C\CCCCCCCC(=O)OCCCCCC`, the growth is 94.7%.

As for `CCN(CC)c1ccc(/C=N/NC(=O)c2ccc(S(C)(=O)=O)cc2)c(O)c1`, the growth was 22.6%.

Consider `CC(=O)CC(c1ccc([N+](=O)[O-])cc1)c1c(O)c2ccccc2oc1=O` (stereo not drawn), for which the growth was 93.9%.

On to `CC1CCCN(CCCCOc2ccc(-c3ccc(C#N)cc3)cc2)C1` (stereo not drawn), for which the growth was 93.4%.

Regarding `Cn1c(-c2ccccc2)cc(=O)n1-c1ccccc1`, the growth was 102%.

Regarding `O=C(NCCN1CCCC1)n1cc(-c2ccncc2)c(-c2cc(O)cc(Cl)c2)n1`, the growth is 93.9%.

For the compound `C(=Nc1ccc(-c2ccc(N=Cc3ccccc3)cc2)cc1)c1ccccc1`, the growth was 97.4%.
